Results on twelve compounds are retold here after PubChem BioAssay (NCATS).

Values joined by “and” are separate entries in the source; they are usually repeats but may differ in a detail not shown here. Identical values can stand only once. Records with an inconclusive call do not appear. Active and inactive are the calls of the source. Calls follow the shape of the dose curve; as a rule, active = well fitted curve in the direction sought with a large enough effect; inconclusive = small, poorly fitted or top-dose-only effect, or another doubt; inactive = no such curve, though single readings can be large; an effect the other way counts as inactive or inconclusive.

The test system of test [1] is Zika virus NS2B-NS3 protease. In words: Primary screen GU AMC qHTS for Zika virus inhibitors (AID 1347154). Also: nearly all actives have a fitted effect of over 70% in size. In outline:
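Unlinked Zika NS2B hydrophilic domain/NS3 protease domain noncovalent complex (25 nM final) in 10 mM Tris-HCl pH 8.0, 0.01% Tween 20, with AMC peptide substrate. Fluorescence (ex 340, em 450 nm) change over 15 min, room temperature; percent inhibition fitted to 4-parameter Hill equation.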
Background: In qHTS, concentration-response curves come from the screen itself.

In test [2] the test system is Zika virus NS2B-NS3 protease (unlinked complex). In words: Primary screen GU Rhodamine qHTS for Zika virus inhibitors: Unlinked NS2B-NS3 protease assay (AID 1347159). Also: nearly all actives have a fitted effect of over 60% in size. Also: potency is read from the fitted curve at half-maximal effect. In outline: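 Buffer 10 mM Tris-HCl pH 8.0, 0.01% Tween 20. Unlinked protease 25 nM; compound preincubation 15 min, RT, protected from light. Substrate Rhod110, 1.5 microM; ~15% conversion in 15 min.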

The subject of test [3] is Zika virus NS2B-NS3 protease (linked construct). In words: Primary screen NINDS Rhodamine qHTS for Zika virus inhibitors (AID 1347160). Also: nearly all actives have a fitted effect of over 55% in size. Also: potency is read from the fitted curve at half-maximal effect. In outline: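 Aprotinin served as in-plate control. Conditions: 25 nM linked NS2B-NS3, pH 8.0 Tris buffer, titrated compounds, 15 min preincubation and 15 min reaction with 1.5 microM Rhod110 substrate at room temperature.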
Test [4] in a line: ZIKV-mCherry secondary qHTS for Zika virus inhibitors (AID 1347158). Also: top concentration of the series differs between compounds. In outline:
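Read-out is percent infection: mCherry-positive Vero cells (nuclear-proximal intensity >450 RFU, 3 SD above negative controls) counted by high-content imaging of Hoechst-stained, PFA-fixed wells after 48-72 h with ZIKV-mCherry at MOI 1 and compound.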

Test [5] can be described thus: Confirmatory screen NINDS Rhodamine qHTS for Zika virus inhibitors (AID 1347161). Also: nearly all actives have a fitted effect of over 60% in size. Also: potency is read from the fitted curve at half-maximal effect. In outline: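 Kinetic fluorescence (Ex 480 nm, Em 540 nm) over 15 min with 1.5 microM Rhodamine110 peptide and 25 nM linked protease.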
In test [6] the test system is Zika virus NS2B-NS3 protease (linked). In words: 384 well plate NINDS AMC confirmatory qHTS for Zika virus inhibitors (AID 1347163). Also: potency is read from the fitted curve at half-maximal effect; nearly all actives have a fitted effect of over 50% in size. The note with it: Recombinant NS2B-NS3 protease, Ac-VKTGKR-AMC fluorescence. The method in brief: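 Enzyme (5, 30 or 60 nM final) first met test compounds for ~15 min. The AMC-tagged peptide Ac-VKTGKR-AMC followed at 30 microM. Fluorescence was then recorded at 25 min and scaled against no-enzyme and no-inhibitor wells.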

A short description of test [7]: Confirmatory screen GU Rhodamine qHTS for Zika virus inhibitors qHTS (AID 1347157). Also: nearly all actives have a fitted effect of over 70% in size. In outline: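 Unlinked NS2B/NS3, 25 nM; Rhod110 peptide, 1.5 microM; compounds, up to 114 microM. Reaction run 15 min at RT in 10 mM Tris-HCl pH 8.0, 0.01% Tween 20; kinetic fluorescence change fitted with a 4-parameter Hill model.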

Take `O=C1C=CC[C@@H]2[C@H]3CCCN4CCC[C@@H](CN12)[C@@H]34`: the Potency entry in test [1] and in test [2] was “inactive” throughout.

With `CCN(CC)C(=O)c1ccc(C2=CC3(CCNCC3)Oc3cccc(O)c32)cc1`, the Potency result in test [1], in test [2] and in test [3] was “inactive” each time.

As for `CN(C)[C@@H]1C(=O)C(C(N)=O)=C(O)[C@@]2(O)C(=O)C3=C(O)c4c(O)cccc4[C@@](C)(O)[C@H]3[C@H](O)[C@@H]12`, the compound was called inactive in test [4]. Besides, the Potency in test [5] is 19.7 µM (active) and 7.82 µM (active); in test [6], 158 µM (active) and 8.91 µM (active).

Consider `Cc1[nH]nc2ccc(-c3cncc(OC[C@@H](N)Cc4c[nH]c5ccccc45)c3)cc12`, for which the Potency entry in test [1], in test [2] and in test [3] was “inactive” throughout.

`CCNC(=O)CC1N=C(c2ccc(Cl)cc2)c2cc(OC)ccc2-n2c(C)nnc21` (configuration not stated): the Potency entry in test [1], in test [2] and in test [3] was “inactive” in each case.

Turning to `CN1CCN(c2ccc([N+](=O)[O-])c3no[n+]([O-])c23)CC1`, the Potency entry in test [1], in test [2] and in test [3] was “inactive” each time.

For `S=C(SSC(=S)N1CCCCC1)N1CCCCC1`, the Potency result in test [1] was “inactive”.

Regarding `Cc1ccccc1-n1c(Cn2ncc3c(N)ncnc32)nc2cccc(C)c2c1=O`, the Potency result in test [1], in test [2] and in test [3] was “inactive” throughout.

`O=[N+]([O-])c1c(Cl)c(Cl)cc(Cl)c1Cl`: the Potency result in test [1], in test [7] and in test [5] was “inactive” throughout.

With `CCc1c(C(=O)C(N)=O)c2c(OCC(=O)O)cccc2n1Cc1ccccc1`, the Potency result in test [1], in test [2] and in test [3] was “inactive” throughout.

On to `COc1ccc(N(C(=O)Oc2c(C)cccc2C)c2ccnc(Nc3ccc(N4CCN(C)CC4)cc3)n2)c(OC)c1`, for which the Potency entry in test [1] and in test [3] was “inactive” in each case.

With `O=C(O)CNC(=O)c1c(O)c2ccccc2n(Cc2ccccc2)c1=O`, the Potency result in test [1] is “inactive”. Further, the Potency in test [2] was 12.6 µM (active); in test [3] it was 11.2 µM (active).
